Measured values taken from PubChem BioAssay.
A number with no mark means an inactive call. Active and inactive are the calls of the source.

Experiment: viability profiling in MM1S myeloma cells – cell-based, resazurin fluorescence, basal, 24 h, PK04 Diversity Set, profiling panel (AID 1174);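 further: MM1S multiple myeloma cell line; test concentration not given here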
Settings: higher = more signal, called active from +8 up or from −8 down

| Compound | z-score |
| --- | --- |
| COc1ccc(CCNC(=O)[C@@]2(c3ccc([N+](=O)[O-])cc3)CC(=O)N(CC34CC5CC(CC(C5)C3)C4)[C@@H]2c2ccc(CO)cc2I)cc1 | -1.81 |
| COc1ccc([C@H]2C[C@H]3C(Br)=C[C@@]2(CO)C(=O)[C@]32CO2)cc1 | -0.445 |
| O=C(NC1CC1)[C@@H]1c2ccccc2C(=O)N(Cc2cc(F)cc(C(F)(F)F)c2)[C@H]1c1ccc(CO)cc1 | -0.24 |
| COC(=O)[C@@]1(Cc2ccc(OC)cc2)[C@H]2c3cc(C(=O)N4CCCC4)n(CCCNc4ncc(C(F)(F)F)cc4Cl)c3C[C@H]2CN1C(=O)c1ccccc1 | -1.12 |
| CO[C@H]1O[C@H](CO)[C@@H](OC(=O)Nc2ccc(Oc3ccccc3)cc2)[C@H](OC(=O)Nc2ccc3c(c2)OCO3)[C@@H]1OC(=O)Nc1ccc2c(c1)OCO2 | -0.949 |
| C=C(CCCC)/C(=C/C[C@H](OC(C)=O)c1ccccc1OCCO)c1cnc2ccccc2c1 | -1.37 |
| CC(C)(C)OC(=O)CC[C@@]1(C(=O)N2CCCCC2)N=C(c2ccc(OCCCO)cc2)O[C@@H]1c1ccccc1 | -0.76 |
| O=C(CS)NCCCCCNC(=O)[C@@H]1C[C@@H]2C(=O)NCC(=O)N2[C@@H]1c1ccc(O)cc1 | -1.06 |
| CCCCN1CC=CC23O[C@@H]4/C=C\CCCOC(=O)C4[C@H]2C(=O)N(CCCCCO)[C@@H]3C1=O (some centres not stated) | 0.451 |
| COc1ccc(C(=O)Nc2cccc(CN3C(=O)[C@]4(O[C@H](CCn5cc(CCO)nn5)[C@@H]([Si](C)(C)c5ccc(OC)cc5)[C@@H]4C)c4ccccc43)c2)cc1 | -9.11 (active) |
| Cc1ccc(S[C@]2(C(=O)NCC(C)C)CC(=O)N(Cc3cc(C(F)(F)F)cc(C(F)(F)F)c3)[C@@H]2c2ccc(CO)cc2)cc1 | -0.656 |
| [N-]=[N+]=NCc1ccccc1[C@@H]1OC(c2ccc(OCCCO)cc2)=N[C@]1(CCS(=O)(=O)c1ccccc1)C(=O)N1CCOCC1 | 0.543 |
| CS(=O)(=O)CCOC(=O)C1=CC(CCCO)=CC(C2CC2)N(Cc2cc3c(cc2Br)OCO3)C=C1C(=O)OCCS(C)(=O)=O (configuration not stated) | -0.134 |
| C=CC[C@]12N=C(c3ccc(OCCCO)cc3)O[C@H]1c1ccccc1N(CCS(=O)(=O)c1ccccc1)C2=O | -1.58 |
| CC1CC/C=C\[C@H]2OC34C=CCN(Cn5nnc6ccccc65)C(=O)[C@H]3N(CCCCCO)C(=O)[C@@H]4C2C(=O)O1 (some centres not stated) | -0.88 |
| C#CCN(C/C=C/c1ccccc1)[C@H](CO)c1ccccc1 | -1.19 |
| O=C1N(CCS(=O)(=O)c2ccccc2)c2ccccc2[C@@H]2OC(c3ccc(OCCCO)cc3)=N[C@]12Cc1ccccc1 | -3.11 |
